Compound activity as filed in PubChem.
CYP2C9 activ: increases human cytochrome P450 2C9 activity. P11712. recombinant CYP2C9, luciferin-H conversion, luminescence; hits give high values; factor 1 = untreated enzyme, 0 = blocked. activation factor at 5 µM. 96,000 compounds, 1.4% hits. AID 1024;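 active = activation factor of 2 or more for CYP2C9 at a 5 µM dose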;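 also: 0 = sulfaphenazole-blocked wells and 1 = vehicle-only wells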
CYP2C19 inhib: inhibitors of human CYP2C19; CYP2C19 Supersomes, luciferin-H EGE luminescence, 30 min; inhibition, % at 5 µM; 96,000 compounds, 21% hits; AID 778;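 active = CYP2C19 inhibition above a set limit at 5 µM in the primary screen, cut at about 50% in these data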;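 also: plate controls were negative control wells for no effect and 2.5 mM tranylcypromine positive control for full effect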
Target sequence (P33261 whole entry, looked up): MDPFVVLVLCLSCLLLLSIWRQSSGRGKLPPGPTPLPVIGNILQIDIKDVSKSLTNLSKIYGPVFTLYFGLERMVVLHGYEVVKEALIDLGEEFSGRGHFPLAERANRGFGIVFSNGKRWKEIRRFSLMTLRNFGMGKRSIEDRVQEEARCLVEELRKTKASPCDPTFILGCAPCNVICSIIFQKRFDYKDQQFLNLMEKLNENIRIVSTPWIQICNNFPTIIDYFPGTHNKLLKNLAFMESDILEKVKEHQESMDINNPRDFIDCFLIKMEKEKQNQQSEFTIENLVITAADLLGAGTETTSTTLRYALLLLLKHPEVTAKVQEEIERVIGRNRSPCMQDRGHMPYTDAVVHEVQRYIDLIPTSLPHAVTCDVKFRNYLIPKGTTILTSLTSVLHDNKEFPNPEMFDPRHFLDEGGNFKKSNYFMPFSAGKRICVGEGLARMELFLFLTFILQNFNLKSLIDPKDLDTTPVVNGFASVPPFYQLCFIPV
Cav3 T inh: human Cav3.2 channel inhibition, primary screen; 100,000 compounds, 4% hits; B-score at 10 µM; O95180; AID 449739; Cav3.2-expressing cells, Fluo-4 calcium fluorescence FDSS; hits give low values;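 active = single-dose well whose peak fluorescence ratio is a statistical outlier from its plate by either plate-standardised score or position-corrected B-score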
CYP2C19 activ: cytochrome P450 2C19 (human) activation. recombinant CYP2C19, luciferin-H EGE luminescence; hits give high values; 0 = fully inhibited enzyme, 1 = untreated enzyme. activation factor at 5 µM. 96,000 tested, under 10 active. AID 1025;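 active = activation factor of at least 2 at 5 µM in the primary screen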;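 also: 0 = wells with 2.5 mM tranylcypromine and 1 = vehicle-only wells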
CYP2C9 inh: human CYP2C9 inhibition; P11712; CYP2C9 Supersomes, luciferin-H conversion, luminescence; inhibition, % at 5 µM; 96,000 compounds, 20% hits; AID 777;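 active = blocking of liver enzyme CYP2C9 beyond about 50% at 5 µM, limit read from the data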
The depositor's hits bear a star; x = not tested or not shown. A selection: hits, their analogues and other compounds. The true share with any hit is near 27%.

SMILES	CYP2C9 activ	CYP2C19 inhib	Cav3 T inh	CYP2C19 activ	CYP2C9 inh
CCc1ccc(-c2cc(C(=O)Nn3cnnc3)c3ccccc3n2)cc1	0	83*	0.66	0.2	99*
CC(C)SCCCOc1ccc(C(C)(C)C)cc1	1	-4	0.64	1	3
Cc1cc(C)n(C(=O)CNC(=O)COc2ccccc2)n1	2*	13	-0.068	0.9	-100
CCS(=O)(=O)N1CCC(C(=O)NCc2cccc(OC)c2)CC1	1	-4	x	1	-1
C=CCOC(=O)C(C#N)c1nc2ccccc2nc1N1CCN(Cc2ccccc2)CC1 (stereo unspecified)	0.4	57*	0.011	0.4	64*
Cc1ccc(S(=O)(=O)NCCCN2CCOCC2)c(C)c1	1.6	64*	0.034	0.4	-56
O=C1[C@H]2[C@H](C=CC[C@H]2C(=O)N2CCN(c3ccccc3)CC2)CCN1Cc1ccc(Cl)c(Cl)c1	x	x	-2.5	x	x
COc1ccc(-c2nc(NC(=O)Cn3ccc(C(F)(F)F)n3)sc2C)cc1	0.6	57*	-7.6*	0.4	40
COc1ccc(-n2c(SCC(=O)NCC3CCCO3)nc3ccccc32)cc1 (stereo unspecified)	0.1	93*	-0.54	0.1	90*
CC(c1ccco1)N(C(=O)Nc1ccc(Cl)cc1)c1ccccn1 (stereo unspecified)	0.4	85*	-1	0.2	56*
CCOc1ccc(NC(=O)CN2CCN(C3c4ccccc4-c4ccccc43)CC2)cc1	x	x	-2.4	x	x
Cc1cc(C)c(S(=O)(=O)N2CCN=C2c2ccccc2)cc1C	1.5	60*	-0.19	0.4	-47
CCCn1c(SCC(=O)N2CCN(c3ccccc3)CC2)nc2ccccc2c1=O	0.1	97*	-6.2*	0	93*
O=C(Nc1ccc(-c2cn3ccsc3n2)cc1)c1ccc(F)c(S(=O)(=O)N2CCOCC2)c1	0.5	15	0.82	0.8	46
Cc1cc(N2CCCC2=O)cc(C)c1S(=O)(=O)NCCOc1ccc(C(C)(C)C)cc1	x	x	-3.6	x	x
CCC(C)(C)n1nnnc1C(c1cc2cc(OC)ccc2[nH]c1=O)N1CCc2ccccc21 (stereo unspecified)	0	63*	-1.4	0.4	100*
O=C(NCc1ccc(N2CCCC2=O)cc1)NC1CCCCC1	1	-6	-0.18	1.1	-3
CCOC(=O)c1ccc(NC(=S)Nc2ccccc2N)cc1	x	x	0.81	x	x
COc1ccccc1N(CC(=O)Nc1cc(C)on1)S(=O)(=O)c1ccc(Cl)cc1	0	91*	-2.4*	0.1	98*
CC(=O)c1ccc(NC(=O)CSC(C)C)cc1	0.9	9	0.46	0.9	6
O=C(c1ccco1)N1CCN(S(=O)(=O)c2ccc3c(c2)OCCO3)CC1	1.1	96*	0.032	0	-13
CC(CCc1ccco1)NC(=O)Cn1ncc2c1-c1ccccc1OC2 (stereo unspecified)	0.3	80*	-1	0.2	67*
Cc1ncoc1C(=O)Nc1ccc2c(c1)OCCO2	0.8	35	0.31	0.6	16
Cc1cccc2cc(CN(Cc3cccnc3)C(=O)c3ccncc3)c(=O)[nH]c12	0.4	73*	0.6	0.3	61*
Cn1nc(-c2ccc(C(=O)Nc3cccnc3)cc2)c2ccccc2c1=O	0.5	58*	1.8	0.4	53*
SMILES	CYP2C9 activ	CYP2C19 inhib	Cav3 T inh	CYP2C19 activ	CYP2C9 inh
CCCCC(C(=O)NC1CCCC1)N(Cc1ccco1)C(=O)Cn1nnc(-c2ccc(F)cc2)n1 (stereo unspecified)	0.1	92*	-2.9	0.1	92*
Cc1oc2c(cc(NS(=O)(=O)c3ccc4c5c(cccc35)C(=O)N4)c3ccccc32)c1C(=O)OC(C)C	0.1	39	x	0.6	89*
CC(NC(=O)c1cc2sccc2n1C)c1ccc2c(c1)OCCO2 (stereo unspecified)	0.2	22	x	0.8	82*
CC1CCCCN1S(=O)(=O)c1ccc(S(=O)(=O)NCCc2ccncc2)cc1 (stereo unspecified)	x	x	0.45	x	x
CCOC(=O)N1CCN(C(=O)C2CCCN(S(=O)(=O)c3cccnc3)C2)CC1 (stereo unspecified)	1	-5	-0.083	1.1	-2
Cc1ccc(NC(=S)N/N=C/c2ccc(OCCC(C)C)cc2)c(C)c1	0.4	24	x	0.8	65*
CCCCNC(=O)Cn1c(-c2ccc(OC)cc2)noc1=O	0.7	65*	-2.5	0.3	35
c1ccc(Cc2nnc3sc(-c4ccc5c(c4)OCO5)nn23)cc1	x	x	0.54	x	x
CSCC[C@H](NC(=O)c1ccc(Cl)c(S(=O)(=O)N2CCCC2)c1)c1nc2ccccc2[nH]1	0.3	59*	-2.6	0.4	68*
CCOC(=O)/C(=N\Nc1ccc(Cl)cc1)c1csc(Nc2ccccc2)n1	0.1	12	0.26	0.9	87*
CC(=O)NC(C)c1ccc(Cl)c(Cl)c1 (stereo unspecified)	0.9	75*	1.1	0.2	6
CC(=O)NC(CCS(C)(=O)=O)C(=O)Nc1ccc(F)cc1Cl (stereo unspecified)	0.9	7	x	0.9	5
O=C(c1ccco1)N1CCN(C(=O)C(Cc2ccccc2)NS(=O)(=O)c2cccs2)CC1 (stereo unspecified)	0.9	17	1.8	0.8	8
Cc1ccc(NC(=O)c2cc(S(=O)(=O)c3ccccc3)ccc2Cl)cc1	0.3	36	-5.4*	0.6	73*
COc1ccc(-c2noc(CCC(=O)N3CCN(c4cc(C)ccc4C)CC3)n2)cc1	0.2	65*	-6.9*	0.4	78*
CCCn1c(SCc2ccccc2)nc2c1c(=O)[nH]c(=O)n2C	1.1	24	0.31	0.8	-9
O=C(c1cc(-c2cccc(O)c2)on1)N1CCCCC1	1.9	51*	0.052	0.5	-93
COc1cccc(N=Cc2c(O)n(-c3cccc(C)n3)c(=O)c3ccccc23)c1	0.5	66*	-0.27	0.3	53*
Clc1ccc2c(N3CCCC3)ccnc2c1	1.1	8	-0.91	0.9	-6
CC1(C)NC(=O)N(CCOCCSc2ccccc2)C1=O	0.6	86*	0.057	0.1	39
O=C(NCC1CCCO1)C1CC(=O)N(c2ccc(F)c(Cl)c2)C1 (stereo unspecified)	1.6	-14	0.41	1.1	-55
O=C(COC(=O)c1cc(S(=O)(=O)N2CCOCC2)ccc1O)NCC1CCCO1 (stereo unspecified)	0.9	5	1	1	8
CCn1c(SCC(=O)c2[nH]c(C)c(C(C)=O)c2C)nnc1-c1ccncc1	0.9	66*	-0.14	0.3	8
O=C(Nc1nc2ccc(Cl)cc2s1)c1ccc(Br)o1	1	-4	-3.6*	1	1
C=CCc1ccccc1OCC(O)CN1CCN(c2ccccc2OC)CC1 (stereo unspecified)	1.3	44	-3.3	0.6	-33
Cc1cc(C(=O)CN2C(=O)c3ccccc3C2=O)c(C)n1C1CC1	1.3	0	0.14	1	-31
O=C(COc1ccccc1)N1CCN=C1SCc1cccnc1	0.9	27	0.2	0.7	10
CC1(C)O[C@H]2OC([C@H](O)CON3C(=O)c4ccccc4C3=O)[C@H](O)[C@H]2O1 (stereo partly specified)	x	x	0.77	x	x
Nc1c(C(=O)NCc2ccc3c(c2)OCO3)nnn1-c1ccc(OC(F)(F)F)cc1	0.8	6	-1.1	0.9	22
COCC(=O)Nc1ccc(C(C)C)cc1	0.9	16	-0.088	0.8	7
